Bioassay records as filed in PubChem BioAssay.
Rows were chosen to be rich in hits. Some 3.4% of all compounds tested hit in one or more screens of this group.
MEKK2 WT-MEK5: modulators of MEK5 binding to wildtype MEKK2, primary screen, biochemical, multiplex bead flow cytometry, Alexa488-MEK5 | Mitogen-activated protein kinase kinase kinase 2 (Homo sapiens), Q9Y2U5 | binding response (% of control), % at 10 µM | hit rate 1.1% among 290,000 | AID 1531, 2009 | Alexa488-MEK5 binding to MEKK2 WT; actives lie on both sides; in the data active means binding response below about 67% or above about 130%
TMEM16A inh: TMEM16A chloride channel inhibitors, primary screen, cell-based, HTS. normalized B-score (activity score, 25-100; higher = stronger inhibition) at 10 µM. Anoctamin-1 (Mus musculus), Q8BHY3. AID 588511, 2011. hit rate 1.2% among 310,000. HEK293 TMEM16A/YFP iodide influx fluorescence, ionomycin;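 active means ratio plate-corrected score three or more library SD toward inhibition, starting fluorescence score within five deviations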;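 further: score derived from kinetic fluorescence span divided by baseline fluorescence per well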
TMEM16A act: TMEM16A chloride channel activators or potentiators, primary screen, cell-based, HTS; B-score at 10 µM; HEK293 TMEM16A/YFP-H148Q/I152L, iodide quench fluorescence; hits give low values; hit rate 0.3% among 340,000; Anoctamin-1 (Mus musculus), Q8BHY3;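 active means fluorescence-ratio B-score plate-corrected deviation score at least 3 library SD below zero, with starting fluorescence score within 5 deviations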;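 further: channel opened by trigger with iodide after compound preincubation; score built on the fluorescence ratio of max minus min over baseline; more negative score means more quench and so TMEM16A activation or potentiation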
MEKK2 mut-MEK5: MEK5 binding signal on mutant MEKK2 PB1, primary screen, biochemical, multiplex bead flow cytometry, Alexa488-MEK5. hit rate 0.35% among 290,000. percent response, % at 10 µM. Alexa488-MEK5 binding to MEKK2 mutant; in the data active means percent response above about 24%, passing the limit was not always enough
MEKK3 PB1 HTS: modulators of MEKK3-MEK5 PB1 binding, primary screen, biochemical, wildtype MEKK3, multiplex bead flow cytometry, Alexa488-MEK5; binding response (% of control), % at 10 µM; AID 1529, 2009; bead-based flow cytometry, Alexa488-MEK5 binding to MEKK3; actives lie on both sides; 0 = blocked by unlabeled MEK5, 100 = vehicle; hit rate 1.4% among 290,000; Mitogen-activated protein kinase kinase kinase 3 (Homo sapiens), Q99759;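 active means binding response more than 3 SD above or below the average of its plate-row segment, actives on both sides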;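 further: Alexa488 bead fluorescence after subtracting the streptavidin-only scavenger bead signal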
NTR1 agonist: agonists of human NTR1, primary screen, imaging, U2OS cells, beta-arrestin-GFP, high content | Neurotensin receptor type 1 (Homo sapiens), P30989 | NTR1-U2OS beta-arrestin-GFP spot imaging, agonist mode | activation, % at 20 µM | hit rate 0.17% among 330,000;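 active means activation at or above 40% of the spot to cytoplasm intensity ratio, with at least 20 cells analyzed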;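 further: 0% = DMSO without peptide and 100% = 100 nM NTR1 peptide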
Target sequence (P30989 whole entry, looked up): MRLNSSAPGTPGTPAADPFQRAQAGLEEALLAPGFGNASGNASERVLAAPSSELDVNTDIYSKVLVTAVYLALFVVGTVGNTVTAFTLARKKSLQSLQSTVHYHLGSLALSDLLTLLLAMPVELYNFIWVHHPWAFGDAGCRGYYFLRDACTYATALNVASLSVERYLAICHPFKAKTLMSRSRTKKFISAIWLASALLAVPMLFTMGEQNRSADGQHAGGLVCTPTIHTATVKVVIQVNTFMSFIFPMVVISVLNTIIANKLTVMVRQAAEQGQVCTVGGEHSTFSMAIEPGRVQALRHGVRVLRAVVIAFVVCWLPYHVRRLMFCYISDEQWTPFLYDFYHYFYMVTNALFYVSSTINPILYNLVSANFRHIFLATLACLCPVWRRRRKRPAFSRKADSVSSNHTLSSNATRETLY
MEKK2wt confirm: modulators of MEK5 binding to wildtype MEKK2, confirmation, biochemical, single concentration, multiplex bead flow cytometry | shares compounds with MEKK3 PB1 HTS | Alexa488-MEK5 binding to MEKK2 WT; actives lie on both sides | binding response (% of control), % at 10 µM | hit rate 2.4% among 5,900 | AID 1892, 2009; in the data active means binding response below about 16% or above about 210%; inactive means in between
MEKK2mut confirm: mutant MEKK2 PB1-MEK5 binding signal retest – biochemical, single concentration, multiplex bead flow cytometry, confirmation; AID 1893, 2009; hit rate 2% among 5,900; shares compounds with MEKK3 PB1 HTS; percent response, % at 10 µM; Alexa488-MEK5 binding to MEKK2 mutant; in the data active means percent response mostly above about 71%, no sharp cut-off; inactive means mostly below about 38%;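 further: higher means compound restores mutant binding toward wildtype level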
MEKK3-MEK5 inh: MEKK3 wild-type PB1 binding to MEK5, inhibitors, confirmation, biochemical, bead multiplex flow cytometry, single concentration, wildtype | shares compounds with MEKK3 PB1 HTS | binding response (% of control), % at 10 µM | Alexa488-MEK5 binding to MEKK3; hits give low values | AID 1894, 2009 | hit rate 1.8% among 5,900;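 active means binding response below 72% of control, or above a set upper limit, though filed actives all read lower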;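 further: 100% = DMSO only wells and 0% = binding blocked by excess unlabeled MEK5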
Numbers without * were called inactive; i = inactive; / = no result shown; [ ] = another dose, or the depositor's remark.

SMILES	MEKK2 WT-MEK5	TMEM16A inh	TMEM16A act	MEKK2 mut-MEK5	MEKK3 PB1 HTS	NTR1 agonist	MEKK2wt confirm	MEKK2mut confirm	MEKK3-MEK5 inh
COc1ccccc1/C=C/CN1CCC(Oc2cc(C(=O)NC3CC3)ccc2OC)CC1	114.0	i	i	11.0	102.0	-0.1	/	/	/
Cc1cc2nncn2c2ccccc12	84.0	i	i	-6.0	78.0*[inhibitor]	3.1	104.0	3.0	102.0
CCN(Cc1ccncc1)C(=O)c1cccc(S(=O)(=O)N2CCCCC2)c1	/	/	i	/	/	-0.7	/	/	/
CC12CC3CC(C)(C1)CC(Nc1nc(N4CCOCC4)nc4ccccc14)(C3)C2	151.0*	i	i	32.0	114.0	15.9	144.0	18.0	108.0
Cc1ccccc1OCCNc1cc(N2CCNCC2)ccc1[N+](=O)[O-]	162.0*	i	/	35.0	110.0	4.1	167.0	34.0	104.0
N#Cc1nc(COc2ccc(-c3ccccc3)cc2)oc1NCCCN1CCOCC1	140.0*	i	i	20.0	107.0	1.7	144.0	31.0	104.0
O=C(Cn1c2c(sc1=O)C1c3ccccc3OCC1CS2)Nc1ccc(Cl)cc1 (centres undefined)	105.0	i	i	1.0	108.0	0.8	/	/	/
Cc1ccc(C(C(=O)NC2CCCCC2)N(Cc2ccco2)C(=O)Cn2cnc3ccccc32)cc1 (centres undefined)	100.0	i	i	2.0	97.0	4.2	/	/	/
CCCOCCOC(=O)C1=C(C)NC(=O)NC1c1cc(Cl)c(O)c(OC)c1 (centres undefined)	-2.0*[inhibitor]	i	i	-28.0	1.0*[inhibitor]	-0.4	104.0	3.0	105.0
CCN(CC(=O)Nc1ccc(NC(C)=O)cc1)C(=O)c1cccc2ccccc12	/	/	i	/	/	-2.7	/	/	/
COc1ccc(C(=O)CSc2n[nH]c(C)n2)cc1[N+](=O)[O-]	59.0	i	i	-14.0	46.0*[inhibitor]	0.8	104.0	1.0	101.0
Cc1ccc(C(=O)NC(=S)NNC(=O)c2ccccc2)cc1	107.0	i	i	2.0	105.0	2.0	/	/	/
COc1ccc(-c2csc(NC(=O)COC(=O)c3ccco3)n2)cc1	107.0	i	i	0.0	138.0*	1.3	105.0	1.0	103.0
O=C(CCCN1C(=O)c2cccnc2Oc2ccc(Cl)cc21)N1CCCCC1	102.0	i	i	4.0	101.0	-0.1	/	/	/
Cc1ccc(C)c(NC(=O)c2cc(C)nc3ccccc23)c1	109.0	i	i	14.0	109.0	1.9	/	/	/
CCN(CC)CCN(Cc1cc2cc3c(cc2[nH]c1=O)OCCO3)C(=S)NCCCN(C)C	138.0*	i	i	22.0	111.0	0.6	112.0	6.0	103.0
O=C(CSCc1ccccc1Cl)Nc1c[nH]c(=O)[nH]c1=O	101.0	i	i	-1.0	101.0	0.2	/	/	/
C/C(=N\S(=O)(=O)c1ccc(C)cc1)NC(=S)Nc1ccc(C)cc1	65.0	i	i	-14.0	60.0	-0.2	/	/	/
CCOc1cccc2sc(N(CCCN(C)C)C(=O)c3ccc(S(=O)(=O)N(C)c4ccccc4)cc3)nc12	127.0	i	i	-6.0	105.0	-0.8	/	/	/
CCOC(=O)C1=NN(C(C)=O)C2(CC(=O)N(c3cccc(C)c3)C2=O)C1 (centres undefined)	104.0	i	i	0.0	139.0*	0.5	105.0	-3.0	103.0
CCOC(=O)C1CCCCN1C(=O)/C(=C/c1ccc(OC)cc1)c1ccc(OC)c(OC)c1 (centres undefined)	/	/	i	/	/	-2.3	/	/	/
O=C(COC(=O)c1ccco1)NCc1ccc(F)cc1	87.0	i	i	-8.0	91.0	-0.7	/	/	/
CCc1ccc(NC(=O)CO/N=C(\C)c2cc3ccccc3o2)cc1	101.0	100*	i	-1.0	136.0*	1.5	98.0	2.0	101.0
CC(C)COCC1CC2(CC(C)C(=O)CC2=O)C(=O)O1 (centres undefined)	125.0	i	i	17.0	123.0*	-1.6	89.0	-10.0	85.0
CN(C)c1ccc(NC(=O)CN2CCC(O)(c3ccccc3)CC2)cc1	/	i	i	-35.0	1.0*[inhibitor]	-0.3	33.0	-25.0	69.0*
SMILES	MEKK2 WT-MEK5	TMEM16A inh	TMEM16A act	MEKK2 mut-MEK5	MEKK3 PB1 HTS	NTR1 agonist	MEKK2wt confirm	MEKK2mut confirm	MEKK3-MEK5 inh
O=C(NCC(=O)N1CCN(C(=O)c2ccccc2)CC1)c1ccc(Cl)cc1Cl	/	/	i	/	/	5.1	/	/	/
Cc1ccc(CSCC(=O)NCc2cccnc2)cc1	107.0	i	i	0.0	137.0*	0.7	93.0	1.0	95.0
COc1ccc(C2=C/C(=C\c3ccc(OC(C)=O)cc3)C(=O)O2)cc1	104.0	i	i	1.0	102.0	-0.8	/	/	/
COc1ccc(C2CC2/C(C)=N/OC(=O)c2ccc(F)cc2)cc1 (centres undefined)	125.0	i	i	4.0	141.0*	0.8	108.0	9.0	109.0
Fc1ccccc1OCCCCCCN1CCCC1	141.0*	i	i	22.0	106.0	-0.1	138.0	18.0	110.0
CSc1cccc(CN2CCC(CO)(Cc3cccc(C(F)(F)F)c3)CC2)c1	138.0*	i	i	17.0	105.0	4.5	126.0	17.0	108.0
CC(=O)NCCNC(=O)c1oc2ccccc2c1CSc1ncn[nH]1	86.0	i	i	-4.0	75.0*[inhibitor]	-0.2	96.0	-6.0	97.0
S=C(Nc1ccc2c(c1)OCO2)Nc1ccccc1Cl	86.0	i	i	-22.0	87.0	2.5	/	/	/
CC(=O)c1ccc(NC(=O)CN2CCC(C(=O)c3ccc(F)cc3)CC2)cc1	110.0	i	i	6.0	105.0	-1.4	/	/	/
CC(=O)c1cccc(NS(C)(=O)=O)c1	106.0	i	i	-1.0	105.0	-0.3	/	/	/
